# Measurements: PubChem BioAssay AID1159580 (chemical genetic matrix, 2015)
# The campaign covered roughly 5,500 compounds. About 2,000 (36%) were called active. Another 18% or so got no clear call; they are omitted. The list shows a part of the results. Unmarked numbers belong to inactive results. Rule as the data show it: active = normalized growth mostly below about 0.91 (no sharp cut-off); inconclusive = no clear call, values can overlap the other calls; inactive = mostly above about 0.92.
# Experiment: chemical genetic growth profiling, strain panel (AID 1159580);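 also: tested at 20 µM; growth read once vehicle control cultures reached saturation at 30 °C; 1 = growth at the plate median or of vehicle wells; lower values mean less growth of the strain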
# Details: growth OD
smiles,measurement,setting,value
Nc1c2ccccc2nc2ccccc12,normalized growth,"S. cerevisiae deletion strains, locus YJR075W, strain HOC1, stronger effect = lower value",0.646 (active)
same,normalized growth,"S. cerevisiae deletion strains, locus YKL009W, strain mrt4, stronger effect = lower value",0.909
same,normalized growth,"S. cerevisiae deletion strains, locus YKL068W, stronger effect = lower value",0.988
same,normalized growth,"S. cerevisiae deletion strains, locus YKL085W, strain MDH1 (second series), stronger effect = lower value",0.872 (active)
same,normalized growth,"S. cerevisiae deletion strains, locus YKL085W, strain MDH1, stronger effect = lower value",0.872 (active)
same,normalized growth,"S. cerevisiae deletion strains, locus YKL160W, strain elf1, stronger effect = lower value",0.562 (active)
same,normalized growth,"S. cerevisiae deletion strains, locus YKL190W, strain CNB1, stronger effect = lower value",0.64 (active)
same,normalized growth,"S. cerevisiae deletion strains, locus YKR001C, strain vps1, stronger effect = lower value",0.481 (active)
same,normalized growth,"S. cerevisiae deletion strains, locus YKR026C, strain gcn3, stronger effect = lower value",0.968
same,normalized growth,"S. cerevisiae deletion strains, locus YKR091W, strain srl3, stronger effect = lower value",0.925 (active)
same,normalized growth,"S. cerevisiae deletion strains, locus YLL001W, strain dnm1, stronger effect = lower value",0.476 (active)
same,normalized growth,"S. cerevisiae deletion strains, locus YLL026W, stronger effect = lower value",0.555 (active)
same,normalized growth,"S. cerevisiae deletion strains, locus YLL041C, strain sdh2, stronger effect = lower value",0.784 (active)
same,normalized growth,"S. cerevisiae deletion strains, locus YLR027C, strain aat2, stronger effect = lower value",0.453 (active)
same,normalized growth,"S. cerevisiae deletion strains, locus YLR039C, strain RIC1, stronger effect = lower value",0.99
same,normalized growth,"S. cerevisiae deletion strains, locus YLR058C, strain SHM2, stronger effect = lower value",0.613 (active)
same,normalized growth,"S. cerevisiae deletion strains, locus YLR102C, strain apc9, stronger effect = lower value",0.823 (active)
same,normalized growth,"S. cerevisiae deletion strains, locus YLR113W, strain HOG1, stronger effect = lower value",0.979
same,normalized growth,"S. cerevisiae deletion strains, locus YLR221C, strain rsa3, stronger effect = lower value",0.516 (active)
same,normalized growth,"S. cerevisiae deletion strains, locus YLR258W, strain gsy2, stronger effect = lower value",0.53 (active)
same,normalized growth,"S. cerevisiae deletion strains, locus YLR262C, strain YPT6 (second series), stronger effect = lower value",0.843 (active)
same,normalized growth,"S. cerevisiae deletion strains, locus YLR262C, strain YPT6, stronger effect = lower value",0.915
same,normalized growth,"S. cerevisiae deletion strains, locus YLR268W, strain sec22, stronger effect = lower value",0.515 (active)
same,normalized growth,"S. cerevisiae deletion strains, locus YLR320W, strain mms22, stronger effect = lower value",0.565 (active)
same,normalized growth,"S. cerevisiae deletion strains, locus YLR330W, strain CHS5, stronger effect = lower value",0.886 (active)
same,normalized growth,"S. cerevisiae deletion strains, locus YLR342W, strain FKS1 (second series), stronger effect = lower value",0.713 (active)
same,normalized growth,"S. cerevisiae deletion strains, locus YLR342W, strain FKS1, stronger effect = lower value",0.792 (active)
same,normalized growth,"S. cerevisiae deletion strains, locus YLR357W, strain rsc2, stronger effect = lower value",1.2 [resistant] (active)
same,normalized growth,"S. cerevisiae deletion strains, locus YLR370C, strain arc18, stronger effect = lower value",0.7 (active)
same,normalized growth,"S. cerevisiae deletion strains, locus YLR371W, strain rom2, stronger effect = lower value",0.948
same,normalized growth,"S. cerevisiae deletion strains, locus YLR384C, strain iki3, stronger effect = lower value",0.853 (active)
same,normalized growth,"S. cerevisiae deletion strains, locus YLR418C, strain cdc73, stronger effect = lower value",0.689 (active)
same,normalized growth,"S. cerevisiae deletion strains, locus YML016C, strain PPZ1, stronger effect = lower value",0.847 (active)
same,normalized growth,"S. cerevisiae deletion strains, locus YML032C, strain rad52, stronger effect = lower value",0.314 (active)
same,normalized growth,"S. cerevisiae deletion strains, locus YML120C, strain ndi1, stronger effect = lower value",0.582 (active)
same,normalized growth,"S. cerevisiae deletion strains, locus YML124C, strain tub3, stronger effect = lower value",0.743 (active)
same,normalized growth,"S. cerevisiae deletion strains, locus YMR058W, strain fet3, stronger effect = lower value",0.639 (active)
same,normalized growth,"S. cerevisiae deletion strains, locus YMR078C, strain ctf18, stronger effect = lower value",0.763 (active)
same,normalized growth,"S. cerevisiae deletion strains, locus YMR125W, strain sto1, stronger effect = lower value",0.919
same,normalized growth,"S. cerevisiae deletion strains, locus YMR129W, stronger effect = lower value",0.693 (active)
same,normalized growth,"S. cerevisiae deletion strains, locus YMR205C, strain PFK2, stronger effect = lower value",0.634 (active)
same,normalized growth,"S. cerevisiae deletion strains, locus YMR223W, strain ubp8, stronger effect = lower value",0.557 (active)
same,normalized growth,"S. cerevisiae deletion strains, locus YMR231W, strain pep5, stronger effect = lower value",0.985
same,normalized growth,"S. cerevisiae deletion strains, locus YMR263W, strain SAP30, stronger effect = lower value",0.767 (active)
same,normalized growth,"S. cerevisiae deletion strains, locus YMR307W, strain GAS1, stronger effect = lower value",1.13
same,normalized growth,"S. cerevisiae deletion strains, locus YNL067W, strain RPL9B, stronger effect = lower value",0.606 (active)
same,normalized growth,"S. cerevisiae deletion strains, locus YNL071W, strain lat1, stronger effect = lower value",0.977
same,normalized growth,"S. cerevisiae deletion strains, locus YNL128W, strain TEP1, stronger effect = lower value",0.733 (active)
same,normalized growth,"S. cerevisiae deletion strains, locus YNL153C, strain GIM3, stronger effect = lower value",0.713 (active)
same,normalized growth,"S. cerevisiae deletion strains, locus YNL183C, strain NPR1, stronger effect = lower value",0.771 (active)
same,normalized growth,"S. cerevisiae deletion strains, locus YNL209W, strain ssb2, stronger effect = lower value",0.663 (active)
same,normalized growth,"S. cerevisiae deletion strains, locus YNL233W, strain BNI4, stronger effect = lower value",0.74 (active)
same,normalized growth,"S. cerevisiae deletion strains, locus YNL248C, strain rpa49, stronger effect = lower value",0.445 (active)
same,normalized growth,"S. cerevisiae deletion strains, locus YNL250W, strain rad50, stronger effect = lower value",0.78 (active)
same,normalized growth,"S. cerevisiae deletion strains, locus YNL271C, strain bni1, stronger effect = lower value",0.87 (active)
same,normalized growth,"S. cerevisiae deletion strains, locus YNL298W, strain CLA4, stronger effect = lower value",0.847 (active)
same,normalized growth,"S. cerevisiae deletion strains, locus YNL307C, strain MCK1, stronger effect = lower value",0.715 (active)
same,normalized growth,"S. cerevisiae deletion strains, locus YNL322C, strain KRE1 (second series), stronger effect = lower value",0.981
same,normalized growth,"S. cerevisiae deletion strains, locus YNL322C, strain KRE1, stronger effect = lower value",0.698 (active)
same,normalized growth,"S. cerevisiae deletion strains, locus YNR049C, strain mso1, stronger effect = lower value",0.672 (active)
same,normalized growth,"S. cerevisiae deletion strains, locus YNR052C, strain pop2, stronger effect = lower value",0.778 (active)
same,normalized growth,"S. cerevisiae deletion strains, locus YOL006C, strain TOP1, stronger effect = lower value",0.67
same,normalized growth,"S. cerevisiae deletion strains, locus YOL012C, strain htz1",2.35 [resistant] (active)
same,normalized growth,"S. cerevisiae deletion strains, locus YOL147C, strain pex11, stronger effect = lower value",0.661 (active)
same,normalized growth,"S. cerevisiae deletion strains, locus YOR001W, strain rrp6, stronger effect = lower value",0.309 (active)
same,normalized growth,"S. cerevisiae deletion strains, locus YOR061W, strain CKA2, stronger effect = lower value",0.824 (active)
same,normalized growth,"S. cerevisiae deletion strains, locus YOR069W, strain VPS5, stronger effect = lower value",0.811 (active)
same,normalized growth,"S. cerevisiae deletion strains, locus YOR070C, strain gyp1, stronger effect = lower value",0.625 (active)
same,normalized growth,"S. cerevisiae deletion strains, locus YOR080W, strain dia2, stronger effect = lower value",0.783 (active)
same,normalized growth,"S. cerevisiae deletion strains, locus YOR083W, strain WHI5, stronger effect = lower value",0.501 (active)
same,normalized growth,"S. cerevisiae deletion strains, locus YOR106W, strain vam3, stronger effect = lower value",0.445 (active)
same,normalized growth,"S. cerevisiae deletion strains, locus YOR136W, strain idh2, stronger effect = lower value",0.805 (active)
same,normalized growth,"S. cerevisiae deletion strains, locus YOR144C, strain elg1, stronger effect = lower value",0.752 (active)
same,normalized growth,"S. cerevisiae deletion strains, locus YOR184W, strain ser1, stronger effect = lower value",0.41 (active)
same,normalized growth,"S. cerevisiae deletion strains, locus YOR231W, strain MKK1, stronger effect = lower value",0.67 (active)
same,normalized growth,"S. cerevisiae deletion strains, locus YOR265W, strain rbl2, stronger effect = lower value",0.706 (active)
same,normalized growth,"S. cerevisiae deletion strains, locus YOR270C, strain vph1, stronger effect = lower value",0.599 (active)
same,normalized growth,"S. cerevisiae deletion strains, locus YOR290C, strain snf2, stronger effect = lower value",0.371 (active)
same,normalized growth,"S. cerevisiae deletion strains, locus YOR316C, strain cot1, stronger effect = lower value",0.808 (active)
same,normalized growth,"S. cerevisiae deletion strains, locus YPL051W, strain arl3, stronger effect = lower value",0.696 (active)
same,normalized growth,"S. cerevisiae deletion strains, locus YPL055C, strain LGE1, stronger effect = lower value",0.659 (active)
same,normalized growth,"S. cerevisiae deletion strains, locus YPL078C, strain atp4, stronger effect = lower value",0.674 (active)
same,normalized growth,"S. cerevisiae deletion strains, locus YPL106C, strain sse1, stronger effect = lower value",0.781 (active)
same,normalized growth,"S. cerevisiae deletion strains, locus YPL240C, strain hsp82, stronger effect = lower value",0.8 (active)
same,normalized growth,"S. cerevisiae deletion strains, locus YPL241C, strain CIN2, stronger effect = lower value",0.837 (active)
same,normalized growth,"S. cerevisiae deletion strains, locus YPL256C, strain CLN2, stronger effect = lower value",0.778 (active)
same,normalized growth,"S. cerevisiae deletion strains, locus YPR119W, strain clb2, stronger effect = lower value",0.862 (active)
same,normalized growth,"S. cerevisiae deletion strains, locus YPR141C, strain kar3, stronger effect = lower value",1.02
same,normalized growth,"S. cerevisiae deletion strains, locus YPR163C, strain tif3, stronger effect = lower value",0.974
same,normalized growth,"S. cerevisiae deletion strains, locus YPR167C, strain met16, stronger effect = lower value",0.758 (active)
same,normalized growth,"S. cerevisiae deletion strains, strain wtn01, stronger effect = lower value",0.42 (active)
same,normalized growth,"S. cerevisiae strains, strain wild type, stronger effect = lower value",0.601 (active)
